# Screening results deposited in PubChem BioAssay by National Center for Advancing Translational Sciences (NCATS).
# This is a sample that favours compounds with a hit; in the whole collection about 21% have one here.
# IL1B secr inh: inflammasome signaling inhibition, IL-1 beta readout; AID 743279; activity change, % at 57.5 µM; 360,000 compounds, 4.7% hits; THP-1 LPS/ATP IL-1B secretion, AlphaLISA, 16 h; stronger effect = lower value; in the data active means activity change below about -50%; inconclusive means mostly about -30% to -49%
#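 Secreted IL-1B measured by AlphaLISA bead assay after 16 h compound exposure of THP-1 cells; compounds (final up to 57.5 uM) added 1 h before LPS (250 ng/mL) and ATP (1.25 mM) stimulation; lower signal means less secretion.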
# ELG1 DNA repair: ELG1-dependent DNA repair inhibition | HEK293T ELG1-luciferase reporter, luminescence, 16 h; DNA damage induced by 5-fluorouridine | Potency, µM (highest dose often 46.1 µM), without a hit: at the highest dose activity change, negative = inhibition, hits mostly inhibitors | 330,000 compounds, 2.3% hits; further: potency means the concentration at half of the fitted maximal effect; nearly all actives have a fitted effect of over 55% in size
#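 DMSO vehicle served as the neutral condition. Each well held 2,000 cells given 5-fluorouridine plus compound; after 16 hr at 37 °C/5% CO2, ONE-Glo was added and luciferase measured 30 min later.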
# DT40 TDP1 no CPT: qHTS for Inhibitors of human tyrosyl-DNA phosphodiesterase 1 (TDP1): qHTS in cells in absence of CPT | DT40 Tdp1-/- hTDP1 cells, no CPT, ATP luminescence, 48 h | Potency, µM (series often up to 46.2 µM), inactives show at the top dose activity change, negative = growth inhibition, usual class: inhibitors | 420,000 compounds, 15% hits; further: potency means the concentration at half of the fitted maximal effect; nearly all actives have a fitted effect of over 55% in size
#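 Growth kinetics read by CellTiter-Glo luminescence after ≥48 hr at 37 °C. Cells: DT40 Tdp1-/- stably carrying human TDP1, 400 per well, compound exposure in the absence of CPT (DMSO vehicle).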
# DT40 TDP1 CPT: growth inhibition of DT40 Tdp1-/-;hTDP1 cells with camptothecin (screen for TDP1 inhibitors); chicken DT40 Tdp1-/-;hTDP1 cells + 20 nM CPT, ATP luminescence, 48 h; Potency, µM (titrated, usually from 46.2 µM), for the others: top-dose activity change, negative = growth inhibition, actives largely listed as inhibitors; 420,000 compounds, 12% hits; AID 686979; further: potency means the concentration at half of the fitted maximal effect; nearly all actives have a fitted effect of over 55% in size
#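 Chicken DT40 Tdp1-/- cells stably complemented with human TDP1 were seeded at 400 cells/well in medium containing 20 nM camptothecin, exposed to pin-transferred compounds, and grown at 37 °C for at least 48 hr. Viability was read as ATP luminescence.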
# Gal4-VP16 FLuc: counter-screen for ROR gamma inhibitors: Gal4-VP16 reporter; Drosophila S2 Gal4-VP16 UAS-luciferase, luminescence, 20 h; Potency, µM (series often up to 53.6 µM), inactives show at the top dose activity, negative = inhibition, most hits filed as inhibitors; 310,000 compounds, 3.5% hits; AID 2546;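 further: Gal4-VP16 expression switched on by copper sulfate through the metallothionein promoter; potency means the concentration at half of the fitted maximal effect; nearly all actives have a fitted effect of over 50% in size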
# RORg inh: blocks mouse ROR gamma transcriptional activity | P51450 | Drosophila S2 Gal4-RORgamma UAS-luciferase reporter, 20 h | Potency, µM (highest dose often 53.6 µM), without a hit: at the top dose activity change, negative = inhibition, most hits filed as inhibitors | 310,000 compounds, 5.4% hits; further: potency means the concentration at half of the fitted maximal effect; nearly all actives have a fitted effect of over 60% in size
# Target sequence (P51450 whole entry, looked up, the tested form may be a part): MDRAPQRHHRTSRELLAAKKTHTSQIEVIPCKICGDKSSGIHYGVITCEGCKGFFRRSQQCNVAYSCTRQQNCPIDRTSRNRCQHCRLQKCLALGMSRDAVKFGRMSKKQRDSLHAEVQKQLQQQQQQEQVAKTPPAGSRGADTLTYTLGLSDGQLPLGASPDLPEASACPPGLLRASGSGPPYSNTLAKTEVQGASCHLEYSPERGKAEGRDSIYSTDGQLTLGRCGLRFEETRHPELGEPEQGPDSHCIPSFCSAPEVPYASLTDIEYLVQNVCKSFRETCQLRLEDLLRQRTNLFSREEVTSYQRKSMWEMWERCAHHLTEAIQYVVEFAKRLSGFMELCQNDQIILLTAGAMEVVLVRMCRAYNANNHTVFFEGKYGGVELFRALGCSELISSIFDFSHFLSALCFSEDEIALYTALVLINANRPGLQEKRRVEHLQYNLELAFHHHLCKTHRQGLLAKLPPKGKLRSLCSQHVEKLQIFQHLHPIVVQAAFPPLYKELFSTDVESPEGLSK
#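 ROR gamma transcriptional activity was tracked as Gal4-UAS luciferase output in stably transfected Drosophila Schneider cells, with compound added 1 hr before 700 uM copper sulfate induction and a 20 hr ambient-temperature incubation.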
# Numbers without * were called inactive; ? = inconclusive; . = not tested or not shown; [ ] = dose if it differs, or a comment. Unless noted, the call rests on the fitted dose curve; in most records, active means well fitted curve in the direction sought with a large enough effect; inconclusive means small, poorly fitted or top-dose-only effect, or another doubt; inactive means no such curve, though single readings can be large; an effect the other way counts as inactive or inconclusive. On the % scale 0 is the no-effect control and ±100 the full control effect.
SMILES,IL1B secr inh,ELG1 DNA repair,DT40 TDP1 no CPT,DT40 TDP1 CPT,Gal4-VP16 FLuc,RORg inh
COc1ccc(C(CNC(=O)C(=O)NC2CCCCC2)N2CCN(C)CC2)cc1 (stereo unspecified),-7.5,20.2%,-6.5%,-26.0%,.,.
N#CCCn1cc(C(=O)Nc2ccccc2Br)c(-c2cc3ccccc3o2)n1,-10.0,?,-116.3%,?,7.94µM*,?
Cn1c(=S)n(/N=C/c2ccc3c(c2)OCO3)c2ccccc21,3.3,?,-2.0%,-3.1%,21.5%,11.2µM*
O=[N+]([O-])c1cc(-c2ncccn2)c([N+](=O)[O-])s1,-85.6*,?,2.91µM*,2.31µM*,7.08µM*,3.98µM*
COc1ccc(/C=N\NC(=O)CCN2CCN(c3ccccc3)CC2)cc1OC,2.8,-48.0%,-22.2%,-3.3%,-14.8%,10.8%
Cc1nc(C(=O)NNC(=O)c2ccc(Cl)cc2)cs1,66.4,?,11.6µM*,16.4µM*,?,3.98µM*
Cc1cccc(C)c1NC(=O)CN1CCN(CCCC(c2ccc(F)cc2)c2ccc(F)cc2)CC1,-60.2*,?,5.8µM*,7.31µM*,-8.7%[17 µM],1.1%[16.9 µM]
COc1ccc(CN2C(=O)CN(S(C)(=O)=O)CC2(C)C(=O)NC(C)C)cc1 (stereo unspecified),?,.,0.6%,22.8%,.,.
CSc1cccc(NC(=O)c2[nH]c(C)c(C(C)=O)c2C)c1,?,?,?,?,-17.1%,-8.7%
COc1ccc(-n2c(C)cc(C)c(C(C)=O)c2=S)cc1,9.3,0.4%,-7.6%,-4.6%,-10.1%,-25.4%
COc1cc(N=c2c([N+](=O)[O-])nn(-c3ccc4c(c3)OCCO4)n2O)cc(OC)c1,-22.3,?,1.64µM*,1.46µM*,-17.7%,14.7%
CC(=O)N1c2ccc(S(=O)(=O)N3CCC(C(=O)N4CC(C)CC(C)C4)CC3)cc2CC1C (stereo unspecified),-13.7,-25.1%,?,20.6µM*,4.2%,11.9%
COc1ccc(SCC(=O)Nc2ccccc2Cl)cc1,22.4,13.4%,-19.5%,-0.3%,-8.8%,-1.0%
COc1ccc(CCN2CC(C(=O)NCCc3ncccc3C)CCC2=O)cc1 (stereo unspecified),-20.9,.,3.8%,-5.0%,.,.
COc1ccc2nc(-c3ccc(N)cc3)[nH]c2c1,?,?,?,?,10µM*,7.94µM*
O=C(CSCC(=O)Nc1ccccc1)N/N=C/c1c(O)ccc2ccccc12,107.9,?,4.47µM*,4.47µM*,3.55µM*,1µM*
COc1ccccc1N1CCN(c2ccc3c(c2)S(=O)(=O)c2cccc(C(=O)NCc4cccc(F)c4)c2C3=O)CC1,-10.1,.,1.64µM*,?,.,.
COc1ccc(-c2cccc3c2NC(=O)C3=O)cc1OC,37.5,24.9%,14.6µM*,18.4µM*,.,.
Cc1ccc(-c2cc(C(=O)Nc3ccc(S(=O)(=O)Nc4cc(C)on4)cc3)c3ccccc3n2)c(C)c1,11.3,12.5%,-3.7%,-2.1%,3.3%,?
C[C@@H]1CN([C@@H](C)CO)C(=O)CCCn2nncc2CO[C@H]1CN(C)S(=O)(=O)c1cn(C)cn1,6.4,.,10.8%,11.6%,.,.
O=C(CNc1cccc2ccccc12)N/N=C/c1cccc(Oc2ccccc2)c1,-6.9,-3.5%,25.9µM*,?,?,?
O=c1cc2nc(-c3ccccc3F)nc(SCc3ccc(Br)cc3)n2[nH]1,.,.,11.6µM*,18.4µM*,.,.
Cc1nonc1C(=O)N1CCCC(Nc2ccc(C(C)C)cc2)C1 (stereo unspecified),0.4,-19.6%,2.31µM*,33.2%,18.3%,39.9%
FC(F)(F)c1cccc(NC(=S)NCc2ccccn2)c1,-3.2,14.5%,-9.1%,-12.8%,7.08µM*,3.55µM*
CCc1ccc(OCC(=O)NNC(=O)c2cnccn2)c(Br)c1,0.0,-2.6%,8.2µM*,5.8µM*,6.31µM*,?
COc1ccccc1S(=O)(=O)N(C)C[C@H]1OCc2cnnn2CCCC(=O)N([C@H](C)CO)C[C@@H]1C,18.4,.,-6.4%,-13.3%,.,.
